Data: PubChem BioAssay AID1851 (National Center for Advancing Translational Sciences (NCATS), 2009)
About 2,600 (16%) of roughly 16,000 compounds were called active. About 20% were inconclusive and are not listed. Calls come from the whole dose curve; as a rule, active = well fitted curve in the direction sought with a large enough effect; inconclusive = small, poorly fitted or top-dose-only effect, or effect the other way; inactive = no such curve, though single readings can be large or run the other way. A selection follows.

Target: Cytochrome P450 2D6 (Homo sapiens) (UniProt P10635)
Assay: Cytochrome panel assay with activity outcomes
Details: recombinant CYP, pro-luciferin dealkylation, luminescence, p450-cyp2d6; series mostly up to 57.1 µM
% is set by controls: 0 for no effect and ±100 for the full control effect.

Sequence of Cytochrome P450 2D6 (Homo sapiens) (P10635 whole entry, looked up): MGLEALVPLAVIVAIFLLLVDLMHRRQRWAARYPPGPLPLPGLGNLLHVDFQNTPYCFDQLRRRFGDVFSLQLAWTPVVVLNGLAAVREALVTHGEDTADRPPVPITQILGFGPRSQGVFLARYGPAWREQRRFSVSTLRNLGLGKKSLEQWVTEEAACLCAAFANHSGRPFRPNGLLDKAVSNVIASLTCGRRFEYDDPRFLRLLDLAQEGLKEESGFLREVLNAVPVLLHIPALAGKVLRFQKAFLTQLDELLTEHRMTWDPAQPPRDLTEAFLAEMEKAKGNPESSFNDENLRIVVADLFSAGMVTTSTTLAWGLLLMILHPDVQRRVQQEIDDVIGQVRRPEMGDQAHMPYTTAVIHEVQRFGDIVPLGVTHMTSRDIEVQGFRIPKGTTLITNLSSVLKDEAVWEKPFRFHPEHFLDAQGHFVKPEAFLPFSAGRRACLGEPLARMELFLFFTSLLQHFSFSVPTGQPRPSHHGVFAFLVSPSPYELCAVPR

activity, negative = inhibition, inactive:
O=C(O)C[C@H](NC(=O)CP(=O)(O)O)C(=O)O.[NH-][C@@H]1CCCC[C@@H]1[NH-].[Pt] 7.2% [at 11.4 µM]
Cn1c(=O)c2c(nc(Cc3ccccc3)n2CC(=O)O)n(C)c1=O 3.84% [at 11.4 µM]
O=CN[C@@H](Cc1cnc[nH]1)C(=O)O -4.29% [at 11.4 µM]
CC(=O)OCC(=O)[C@@]1(OC(C)=O)[C@H](C)C[C@H]2[C@@H]3C[C@H](F)C4=CC(=O)C=C[C@@]4(C)[C@]3(F)[C@H](O)C[C@@]21C -1.58% [at 25.6 µM]
O=C(O)c1ccccc1/C=N\N=C1c2ccccc2-c2ccccc21 16.6% [at 11.4 µM]
O=C(O)CCNc1ncnc2nc[nH]c12 9.14% [at 11.4 µM]
NC(=O)Nc1n[nH]c(-c2ccccc2)n1 9.86% [at 11.4 µM]
CN(C)C[C@H]1CCC2=C(C1=O)C(c1ccc(Cl)c(Cl)c1)C1=C(CC[C@H](CN(C)C)C1=O)O2 -12.4% [at 11.4 µM]
Nc1ncnc2c1nc(-c1ccccc1)n2[C@H]1O[C@@H](CO)[C@@H](O)[C@H]1O 11.6% [at 11.4 µM]
O=[N+]([O-])c1cc(Cl)cc2c1nc(NCCO)c1ccccc12 -18% [at 11.4 µM]
COc1ccc(Cc2ccccc2C(=O)O)c2ccccc12 11.8% [at 11.4 µM]
COC(=O)C[C@@H]1O[C@H]1[C@H](C)[C@@H](OC)C(C)C 5.88% [at 11.4 µM]
C/C(CCN1CCCc2nc(C)c(C)cc21)=N\OC[C@@H](C)[C@H](OCc1ccccc1)C(C)C 0.76% [at 11.4 µM]

AC50, active:
Nc1cc(Cl)ccc1Oc1ccc(Cl)cc1 15.8 µM
COc1cc(OC)c(NC(=S)Nc2cccc(C(C)=O)c2)cc1Cl 15.8 µM
COc1ccccc1CNc1ccnc(-c2ccc(N(C)C)cc2)n1 0.501 µM
CCc1c(C)nc(N)n2c(SCC(=O)Nc3ccccc3)nnc12 1.41 µM
Oc1c(CN2CCCCC2)cc(Br)c2cccnc12 7.94 µM
Cc1ccc(S(=O)(=O)NCCn2c(C)cc3ccccc32)cc1 8.91 µM
c1cncc(CNc2nc(-c3ccc4c(c3)OCO4)nc3ccccc23)c1 12.6 µM
N#C/C(=C\c1ccc(O)c(O)c1)C(=O)OCCc1cccs1 12.6 µM
C#CCSc1nnc(-c2sc(-c3ccccc3)nc2C)n1C 6.31 µM
NC(N)=Nc1nc(CCN2C(=O)c3ccccc3C2=O)cs1 15.8 µM
CCOc1c2ccc(C(=O)NCCCCc3ccccc3)cc2nn1C 0.282 µM
CC(C)=CCC1=C(OCC(=O)O)C(=O)c2ccccc2C1=O 3.16 µM
O=C(NC1CCCC1)C(c1ccsc1)N(Cc1ccccc1)C(=O)Cc1cccs1 (configuration not stated) 12.6 µM
COc1ccc(CNc2ccnc(-c3ccccc3CN(C)C)n2)c(OC)c1 1 µM
O=C(NC1CCN(Cc2ccccc2)CC1)c1ccc(I)cc1 12.6 µM
CC(=O)N/N=C/c1cc([N+](=O)[O-])ccc1OCCOc1ccccc1 0.0562 µM
Cc1ccc2nc(NC(=O)COC(=O)c3ccc(Br)o3)sc2c1 15.8 µM
CCOc1c(OC(C)=O)ccc(/C=C/c2ccc3cccc(OC(C)=O)c3n2)c1[N+](=O)[O-] 10 µM
CC(C)CN1CCC2(CC1)CCN(C(=O)c1cccc(F)c1)CC2 5.01 µM

AC50, inactive:
CCOC(=O)n1ccn(C)c1=S
O=C(Cc1ccc(Cl)cc1)N1CCN(C(=O)c2ccco2)CC1
CC(C)OC(=O)CSc1nc(-c2ccc(F)cc2)nc2ccc(F)cc12
N#Cc1cccc(-c2cc(-n3ccnc3)ncn2)c1
CS(=O)(=O)c1ccc(Cn2c3c(c4cc(F)cc(F)c42)CCC[C@H]3CC(=O)O)cc1
COC(=O)C1=C(NC(=O)c2cccc(OC)c2)CCS1
O=C(NN=C1c2ccccc2-c2ccccc21)c1ccccn1
COc1ccc(OC)c(NC(=O)[C@H]2CC=CC[C@H]2C(=O)O)c1
CCOC(=O)c1c(NC(=O)c2c(C)noc2C)sc2c1CCCCC2
CNc1cc(NS(=O)(=O)c2ccc(N)cc2)nc(NC)n1
COc1ccc(OC)c(Nc2nc(-c3sc(NC(=O)c4ccccc4)nc3C)cs2)c1
COC(=O)c1nn(-c2ccc(OC)cc2)c(=O)cc1Oc1cccc(Cl)c1
Cc1ccccc1OCC(=O)NC(=S)Nc1ccc(N2CCOCC2)c(Cl)c1
C[C@H](NC[C@H](O)CP(=O)(O)CC1CCCCC1)c1ccc(Cl)c(Cl)c1
COc1cc(/C=C2/C(=N)N3C=CSC3=NC2=O)ccc1OCCCOc1c(C)cccc1C
CCc1cc2c(=O)c(-c3nc4ccccc4n3C)c(C)oc2c(CN(CC)CC)c1O
CC(C)[C@@H]1NC(=O)[C@H](CCCCN)NC(=O)[C@H](Cc2c[nH]c3ccccc23)NC(=O)[C@H](Cc2ccc(O)cc2)NC(=O)[C@H](C)N(C)C(=O)[C@H](Cc2ccccc2)NC1=O
O=C1NC(=O)C(c2ccccc2)(c2ccccc2)N1
C/C=C1\C(=O)C[C@@H]2[C@@H]3CCC4=CC(=O)CC[C@@]4(C)[C@H]3CC[C@@]12C
CC(C)c1cccc2nc3c(c(C(C)(C)C)c12)Cn1c-3cccc1=O
C[C@@H]1C(=O)N(C)C(=O)c2nc[nH]c21
N[C@@H](C(=O)O)c1cc(O)ccc1Cl
CC(C)(O)c1cn(-c2nonc2N)nn1
CS(=O)(=O)N1CC(C(=O)NC2CC2)Oc2ccc(Cl)cc21 (configuration not stated)
Cc1ccc(S(=O)(=O)N/N=C/c2cccn2-c2ccc(Cl)cc2)cc1
CN(C)c1ncc2nc(-c3cccs3)c(=O)n(C[C@H]3CCCO3)c2n1
Cc1ccccc1C(=O)NNC(=O)c1ccc(F)cc1
FC(F)(F)c1ccccc1-c1nccc(N2CCNCC2)n1
COCCCN1C(=O)C(=O)/C(=C(/O)c2ccc(OC(C)C)c(C)c2)C1c1ccncc1 (configuration not stated)
CC12CCC(C(=O)O)(C/C1=N\O)C2(C)C (configuration not stated)
c1ccc2c(NC3CC3)nc(-c3ccoc3)nc2c1
O=C(CSc1nc(-c2ccccc2)cs1)N1CCc2ccccc21
N#CCCn1c(=O)cnc2cnc(Oc3ccccc3)nc21
Cc1nnc(NC(=O)c2oc3c(ccc4ccccc43)c2C)s1
Cc1noc(C)c1-c1cncnc1Nc1ccccc1
O=C(OC1CCN(c2ccc([N+](=O)[O-])cc2)CC1)c1ccccc1
CCCCC1(C)OC(=O)C(=Cc2ccc(N(CC)CC)cc2)C(=O)O1 (configuration not stated)
CCn1cc(C(=O)O)c(=O)c2cc(F)c(N3CCNCC3)nc21
O=C(OCc1ccccc1)/C(=C/c1ccc(Cl)cc1)NC(=O)c1ccccc1Cl
CCOC(=O)Cc1csc(NC(=O)c2ccc(Cl)nc2)n1
O=C(c1cnccn1)N1CCC2(CC1)CN(c1cccc(-c3ccccc3)c1)C2
CCCOc1ccc(C(=O)NNC(=S)NC(=O)c2cc(-c3ccccc3)nc3ccccc23)cc1
CC(=O)OCCNC(=O)c1cccnc1
CNC(=O)c1cc2c(cn1)[nH]c1ccccc12
COCCCNC(=O)C(=O)N/N=C/c1ccc(OCC(=O)Nc2cccc(Cl)c2C)c(OC)c1
CCCCOC(=O)CSCC(=O)Nc1cc(C)on1
CC(C)c1nnc(NC(=O)c2sc3ccccc3c2Cl)s1
CN1C(=C2C(=O)OC(C)(C)OC2=O)Sc2ccccc21
CN(C)/C=C/C(=O)c1ccc(F)cc1
O=C(Nc1ccccc1)N1CCOCC1
N#Cc1cc2[nH]c(=O)c(=O)[nH]c2cc1[N+](=O)[O-]
O=[N+]([O-])c1ccc(N2CCN(Cc3ccccc3)CC2)c(S(=O)(=O)N2CCOCC2)c1
Cc1oc(-c2cccs2)[n+]([O-])c1C
Cc1cccc(N2CC(O)=C(c3nc4ccccc4n3C)C2=N)c1
CCN1C(=O)C(O)(C2COC(C)(C)CC2=O)c2ccccc21 (configuration not stated)
CCc1nc(SCC(=O)NCCc2ccccc2)c2oc3ccccc3c2n1
CC(C)N=C(Nc1ccc(Cl)cc1)c1cccnc1
COc1ccc(-c2nc(C(=O)N3CCN(C)CC3)sc2-c2ccc(OC)cc2)cc1
CC(C)SC(=N)N
C=CCSc1nc(NC)c2sccc2n1
Cc1ccc(C(=O)NC(=S)Nc2cc(C(F)(F)F)ccc2Cl)cc1
O=C(O)Cc1ccc2ocnc2c1
C=CCNC(=O)c1ccc(Cn2c(=S)[nH]c3cc4c(cc3c2=O)OCO4)cc1
CCOc1ccc(C(F)(F)F)cc1NC(C)=O
Cc1ccc(C)c(-c2nn(-c3cc(N4CCN(CCO)CC4)ccc3[N+](=O)[O-])c(=O)c3ccccc23)c1
